Assay results reported in PubChem BioAssay (EPA / NIEHS).
“And” between values parts separate entries of the source, which are not always exact repeats. Equal values may be shown once. A structure can be active in one record and inactive in another. The source made the active and inactive calls. How the source made its calls: active means hit-call score of the fitted dose curve at least 0.9, where 1 is the maximum; inactive means score below 0.9.

Legend:
[1] = target: Bile acid receptor (Homo sapiens) (UniProt Q96RI1); test: ATG_IR1_CIS: Attagene CIS-FACTORIAL HepG2 Assay for human Nuclear Receptor Subfamily 1 Group H Member 4 (NR1H4), IR1 submotif (AID 2282946); settings: IR1 reporter transcription, actives raise or lower the signal
Sequence of Bile acid receptor (Homo sapiens) (Q96RI1 whole entry, looked up): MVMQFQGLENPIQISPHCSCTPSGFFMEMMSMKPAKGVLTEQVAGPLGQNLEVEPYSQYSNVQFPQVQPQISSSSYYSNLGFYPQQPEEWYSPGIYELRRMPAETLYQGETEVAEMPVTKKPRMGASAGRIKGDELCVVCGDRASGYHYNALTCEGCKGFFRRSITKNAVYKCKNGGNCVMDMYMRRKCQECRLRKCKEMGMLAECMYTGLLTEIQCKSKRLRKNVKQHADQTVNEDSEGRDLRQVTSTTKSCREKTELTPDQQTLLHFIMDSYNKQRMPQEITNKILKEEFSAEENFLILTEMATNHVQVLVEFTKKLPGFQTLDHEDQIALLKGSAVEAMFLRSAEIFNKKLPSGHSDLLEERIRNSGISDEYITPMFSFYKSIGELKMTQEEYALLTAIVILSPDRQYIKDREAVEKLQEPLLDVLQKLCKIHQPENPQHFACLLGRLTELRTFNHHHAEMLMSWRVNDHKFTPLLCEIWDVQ
How it was run: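 Transient MRTU transfection, HepG2; 24 h dosing; RNA → RT-PCR → 6-FAM primer extension → HpaI digest → capillary electrophoresis fluorescence. Gain/loss of signal fitted relative to DMSO.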

[2] = ATG_ISRE_CIS: Attagene CIS-FACTORIAL HepG2 Assay for human Interferon Regulatory Factor 1 (IRF1) binding to an Interferon-Stimulated Response Element (ISRE) (AID 2282948); settings: HepG2 ISRE cis-reporter (Attagene), mRNA transcription readout; actives raise or lower the signal
How it was run: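 Cell-based cis-reporter assay; HepG2; 24 h exposure; reporter mRNA by RT-PCR plus capillary electrophoresis fluorescence; activity in either direction scored relative to DMSO.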

[3] = ATG_M_32_CIS: Attagene CIS-FACTORIAL HepG2 Assay for M32 Transcription Factor (Internal Marker) (AID 2282949); settings: HepG2 Attagene cis-factorial M32 reporter, mRNA; actives raise or lower the signal;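 further: background control marker of the multiplexed CIS panel rather than a real target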
How it was run: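 HepG2 cells transiently transfected with multiplexed cis-regulated reporter units, dosed 24 h. Reporter mRNA quantified by RT-PCR, 6-FAM labelling, HpaI digestion and capillary electrophoresis; bidirectional fit vs DMSO.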

[4] = ATG_M_06_CIS: Attagene CIS-FACTORIAL HepG2 Assay for M06 Transcription Factor (Internal Marker) (AID 2282950); settings: HepG2 Attagene CIS-FACTORIAL M06 internal marker reporter; actives raise or lower the signal
How it was run: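 Internal background marker within multiplexed cis-reporter HepG2 system. Cells transiently transfected, dosed 24 h; reporter mRNA measured by RT-PCR, HpaI digestion and capillary electrophoresis. Bidirectional fit relative to DMSO.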

[5] = target: Hypoxia-inducible factor 1-alpha (Homo sapiens) (UniProt Q16665); test: ATG_HIF1a_CIS: Attagene CIS-FACTORIAL HepG2 Assay for human Hypoxia Inducible Factor 1 (HIF1A) (AID 2282951); settings: HepG2 Attagene cis-factorial HIF1a reporter transcription; actives raise or lower the signal
Sequence of Hypoxia-inducible factor 1-alpha (Homo sapiens) (Q16665 whole entry, looked up): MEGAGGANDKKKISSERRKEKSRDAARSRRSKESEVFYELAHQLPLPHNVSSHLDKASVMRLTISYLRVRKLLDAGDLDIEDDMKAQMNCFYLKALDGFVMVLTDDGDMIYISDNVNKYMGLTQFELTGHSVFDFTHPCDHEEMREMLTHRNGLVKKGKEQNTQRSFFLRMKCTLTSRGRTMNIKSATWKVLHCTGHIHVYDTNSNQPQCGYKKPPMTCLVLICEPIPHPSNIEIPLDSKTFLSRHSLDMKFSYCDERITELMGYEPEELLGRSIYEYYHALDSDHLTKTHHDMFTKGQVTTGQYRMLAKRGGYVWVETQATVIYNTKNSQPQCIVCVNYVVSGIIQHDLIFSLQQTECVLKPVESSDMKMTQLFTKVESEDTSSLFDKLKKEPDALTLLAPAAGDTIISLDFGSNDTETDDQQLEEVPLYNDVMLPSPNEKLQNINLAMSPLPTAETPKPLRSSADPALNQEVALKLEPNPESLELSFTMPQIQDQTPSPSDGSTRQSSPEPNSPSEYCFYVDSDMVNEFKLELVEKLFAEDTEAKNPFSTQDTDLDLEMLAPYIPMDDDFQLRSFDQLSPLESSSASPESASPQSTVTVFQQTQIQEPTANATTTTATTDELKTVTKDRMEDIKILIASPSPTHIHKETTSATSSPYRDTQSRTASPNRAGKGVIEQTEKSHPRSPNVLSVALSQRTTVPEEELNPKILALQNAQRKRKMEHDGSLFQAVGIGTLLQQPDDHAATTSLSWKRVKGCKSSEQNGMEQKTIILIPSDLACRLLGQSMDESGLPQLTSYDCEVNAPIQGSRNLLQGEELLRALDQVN
How it was run: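 In this multiplexed cell assay, HepG2 cells bearing transfected cis reporters are dosed for 24 h and reporter mRNA is read by RT-PCR plus capillary electrophoresis; signal increases and decreases are both scored against DMSO.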

[6] = target: Hepatocyte nuclear factor 6 (Homo sapiens) (UniProt Q9UBC0); test: ATG_HNF6_CIS: Attagene CIS-FACTORIAL HepG2 Assay for human Hepatocyte Nuclear Factor 6 (HNF6) (AID 2282952); settings: HepG2 Attagene cis-factorial HNF6 reporter transcription; actives raise or lower the signal
Sequence of Hepatocyte nuclear factor 6 (Homo sapiens) (Q9UBC0 whole entry, looked up, the tested form may be a part): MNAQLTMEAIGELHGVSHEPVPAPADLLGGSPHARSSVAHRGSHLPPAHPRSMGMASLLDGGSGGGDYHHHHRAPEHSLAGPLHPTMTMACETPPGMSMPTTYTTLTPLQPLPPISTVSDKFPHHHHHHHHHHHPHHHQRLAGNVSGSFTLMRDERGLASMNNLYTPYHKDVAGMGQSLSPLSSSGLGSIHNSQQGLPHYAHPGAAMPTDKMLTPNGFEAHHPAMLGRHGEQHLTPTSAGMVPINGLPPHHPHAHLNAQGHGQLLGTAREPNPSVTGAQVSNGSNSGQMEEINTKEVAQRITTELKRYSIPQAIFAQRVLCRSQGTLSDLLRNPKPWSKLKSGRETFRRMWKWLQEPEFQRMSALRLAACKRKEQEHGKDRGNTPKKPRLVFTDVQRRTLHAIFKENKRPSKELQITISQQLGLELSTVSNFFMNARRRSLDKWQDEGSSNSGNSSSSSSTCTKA
How it was run: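 HepG2 cells transiently transfected with cis-element-driven multiplexed reporter units measuring endogenous transcription factor activity. After 24 h exposure, reporter mRNA quantified by RT-PCR, FAM-labelled fragments and capillary electrophoresis; bidirectional fitting versus DMSO.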

[7] = target: Heat shock factor protein 1 (Homo sapiens) (UniProt Q00613); test: ATG_HSE_CIS: Attagene CIS-FACTORIAL HepG2 Assay for human Heat Shock Transcription Factor 1 (HSE) (AID 2282953); settings: HepG2 HSE cis-reporter, Attagene RNA transcription; actives raise or lower the signal
Sequence of Heat shock factor protein 1 (Homo sapiens) (Q00613 whole entry, looked up): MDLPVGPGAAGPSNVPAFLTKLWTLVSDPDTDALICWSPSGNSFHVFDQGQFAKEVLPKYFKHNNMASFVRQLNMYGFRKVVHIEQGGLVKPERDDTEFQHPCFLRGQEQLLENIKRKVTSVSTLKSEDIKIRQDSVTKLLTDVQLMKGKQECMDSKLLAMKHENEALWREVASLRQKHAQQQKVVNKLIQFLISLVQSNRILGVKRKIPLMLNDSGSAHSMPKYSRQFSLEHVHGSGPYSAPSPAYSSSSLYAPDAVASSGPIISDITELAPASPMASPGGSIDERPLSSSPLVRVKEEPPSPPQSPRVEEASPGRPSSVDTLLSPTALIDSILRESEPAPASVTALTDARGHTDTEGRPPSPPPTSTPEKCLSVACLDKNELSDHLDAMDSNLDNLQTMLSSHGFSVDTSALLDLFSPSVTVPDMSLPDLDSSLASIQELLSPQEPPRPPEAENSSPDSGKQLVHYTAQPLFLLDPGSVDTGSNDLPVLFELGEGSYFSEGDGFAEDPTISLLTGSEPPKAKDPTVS
How it was run: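 HepG2 cells transfected with cis-promoter reporter units sensing endogenous transcription factor activity; reporter mRNA quantified 24 h post-dose by RT-PCR and capillary electrophoresis of 6-FAM-labelled products. Bidirectional fitting against DMSO.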

[8] = ATG_MRE_CIS: Attagene CIS-FACTORIAL HepG2 Assay for human Metal Responsive Element (MRE) (AID 2282954); settings: HepG2 MRE cis-reporter transcription, Attagene multiplex; actives raise or lower the signal
How it was run: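 Step one: transfect HepG2 with cis-regulated reporter units. Step two: dose 24 h. Step three: isolate RNA, RT-PCR, 6-FAM label, HpaI digest, capillary electrophoresis. Fit bidirectionally to DMSO.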

[9] = target: Paired box protein Pax-6 (Homo sapiens) (UniProt P26367); test: ATG_Pax6_CIS: Attagene CIS-FACTORIAL HepG2 Assay for human Paired Box 6 (PAX6) (AID 2282956); settings: HepG2 CIS-FACTORIAL PAX6 reporter transcription, RNA readout; actives raise or lower the signal
Sequence of Paired box protein Pax-6 (Homo sapiens) (P26367 whole entry, looked up): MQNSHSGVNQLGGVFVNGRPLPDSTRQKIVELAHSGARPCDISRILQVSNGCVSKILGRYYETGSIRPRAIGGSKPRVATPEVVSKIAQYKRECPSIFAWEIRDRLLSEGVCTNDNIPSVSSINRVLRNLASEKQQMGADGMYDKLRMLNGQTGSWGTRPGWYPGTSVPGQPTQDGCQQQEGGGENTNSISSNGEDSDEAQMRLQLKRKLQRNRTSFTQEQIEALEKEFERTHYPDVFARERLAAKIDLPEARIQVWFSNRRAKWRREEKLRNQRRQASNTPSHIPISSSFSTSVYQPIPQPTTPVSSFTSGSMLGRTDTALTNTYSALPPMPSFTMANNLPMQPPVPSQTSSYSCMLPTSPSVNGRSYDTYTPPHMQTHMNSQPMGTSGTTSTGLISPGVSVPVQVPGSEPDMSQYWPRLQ
How it was run: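 Multiplexed cis-reporter HepG2 system; 24 h treatment; reporter mRNA read by RT-PCR/CE fluorescence; bidirectional fit vs DMSO.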

[10] = ATG_PXRE_CIS: Attagene CIS-FACTORIAL HepG2 Assay for human Pregnane X Receptor Element (PXRE) (AID 2282957); settings: HepG2 Attagene CIS-FACTORIAL PXRE reporter, mRNA; actives raise or lower the signal
How it was run: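 HepG2 cells transiently transfected with cis-element-driven multiplexed reporter units; after 24 h chemical exposure, reporter mRNA measured by RT-PCR, 6-FAM labelling, HpaI digestion and capillary electrophoresis. Bidirectional fitting relative to DMSO.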

[11] = ATG_PPRE_CIS: Attagene CIS-FACTORIAL HepG2 Assay for human Peroxisome Proliferator-activated Response Element (PPRE) (AID 2282958); settings: HepG2 PPRE cis-element reporter, Attagene transcription factor profiling; actives raise or lower the signal
How it was run: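 Multiplexed reporter transcription units under cis-regulatory promoters were transfected into HepG2 cells to capture endogenous factor activity. A 24 h incubation preceded RNA isolation and fluorescent RT-PCR fragment analysis.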

[12] = ATG_RORE_CIS: Attagene CIS-FACTORIAL HepG2 Assay for human RAR-related Orphan Receptor Element (RORE) (AID 2282959); settings: HepG2 Attagene cis-factorial RORE reporter, mRNA; actives raise or lower the signal
How it was run: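 Fluorescence intensity of reporter-specific cDNA fragments, separated by capillary electrophoresis, gives the signal. Source: HepG2 liver cells transiently transfected with cis-element reporters and exposed 24 h; DMSO-normalized bidirectional fit.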

[13] = ATG_Sox_CIS: Attagene CIS-FACTORIAL HepG2 Assay for human SRY-box transcription factor (SOX) (AID 2282960); settings: HepG2 Attagene cis-factorial SOX reporter, mRNA; actives raise or lower the signal
How it was run: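 After 24 h of chemical treatment, transfected HepG2 reporter cells are lysed for total RNA. Transcript levels come from RT-PCR with labelled primer extension and capillary electrophoresis, analysed bidirectionally versus DMSO.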

[14] = target: Transcription factor Sp1 (Homo sapiens) (UniProt P08047); test: ATG_Sp1_CIS: Attagene CIS-FACTORIAL HepG2 Assay for human Specificity Protein 1 (Sp1) (AID 2282961); settings: HepG2 Sp1 cis-reporter transcription, actives raise or lower the signal
Sequence of Transcription factor Sp1 (Homo sapiens) (P08047 whole entry, looked up): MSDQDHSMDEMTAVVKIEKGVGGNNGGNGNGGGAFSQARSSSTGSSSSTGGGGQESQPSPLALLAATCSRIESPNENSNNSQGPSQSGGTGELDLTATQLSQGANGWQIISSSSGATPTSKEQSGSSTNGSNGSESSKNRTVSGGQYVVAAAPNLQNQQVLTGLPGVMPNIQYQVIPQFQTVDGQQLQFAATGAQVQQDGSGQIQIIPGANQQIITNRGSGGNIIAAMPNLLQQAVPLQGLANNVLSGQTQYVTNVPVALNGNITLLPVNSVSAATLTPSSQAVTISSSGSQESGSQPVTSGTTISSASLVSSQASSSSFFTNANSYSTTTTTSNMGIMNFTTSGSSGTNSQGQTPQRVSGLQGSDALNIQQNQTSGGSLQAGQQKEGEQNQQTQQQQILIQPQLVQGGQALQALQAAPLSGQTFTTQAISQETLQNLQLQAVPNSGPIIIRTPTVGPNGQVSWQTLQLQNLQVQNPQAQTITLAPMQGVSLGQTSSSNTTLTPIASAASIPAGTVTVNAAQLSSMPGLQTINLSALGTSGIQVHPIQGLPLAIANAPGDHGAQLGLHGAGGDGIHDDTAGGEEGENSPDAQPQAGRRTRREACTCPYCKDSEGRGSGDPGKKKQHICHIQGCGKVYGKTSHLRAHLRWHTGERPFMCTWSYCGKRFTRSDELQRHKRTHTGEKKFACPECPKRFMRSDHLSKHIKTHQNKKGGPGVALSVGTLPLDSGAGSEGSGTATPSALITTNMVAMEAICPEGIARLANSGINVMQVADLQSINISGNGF
How it was run: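 Sp1-driven reporter mRNA, read as capillary electrophoresis fluorescence after RT-PCR, in transiently transfected HepG2 cells dosed for 24 h; signal change in either direction relative to DMSO.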

[15] = ATG_SREBP_CIS: Attagene CIS-FACTORIAL HepG2 Assay for human Sterol Regulatory Element Binding (SREBP) (AID 2282962); settings: HepG2 Attagene cis-factorial SREBP reporter, mRNA; actives raise or lower the signal
How it was run: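 mRNA induction of transfected cis-promoter reporters in HepG2 cells, 24 h post-dose. Detection: RT-PCR with 6-FAM-labelled products, HpaI digest, capillary electrophoresis. DMSO served as negative control and baseline.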

[16] = target: Signal transducer and activator of transcription 3 (Homo sapiens) (UniProt P40763); test: ATG_STAT3_CIS: Attagene CIS-FACTORIAL HepG2 Assay for human Signal Transducer and Activator of Transcription 3 (STAT3) (AID 2282963); settings: HepG2, Attagene cis-factorial STAT3 reporter transcription; actives raise or lower the signal
Sequence of Signal transducer and activator of transcription 3 (Homo sapiens) (P40763 whole entry, looked up): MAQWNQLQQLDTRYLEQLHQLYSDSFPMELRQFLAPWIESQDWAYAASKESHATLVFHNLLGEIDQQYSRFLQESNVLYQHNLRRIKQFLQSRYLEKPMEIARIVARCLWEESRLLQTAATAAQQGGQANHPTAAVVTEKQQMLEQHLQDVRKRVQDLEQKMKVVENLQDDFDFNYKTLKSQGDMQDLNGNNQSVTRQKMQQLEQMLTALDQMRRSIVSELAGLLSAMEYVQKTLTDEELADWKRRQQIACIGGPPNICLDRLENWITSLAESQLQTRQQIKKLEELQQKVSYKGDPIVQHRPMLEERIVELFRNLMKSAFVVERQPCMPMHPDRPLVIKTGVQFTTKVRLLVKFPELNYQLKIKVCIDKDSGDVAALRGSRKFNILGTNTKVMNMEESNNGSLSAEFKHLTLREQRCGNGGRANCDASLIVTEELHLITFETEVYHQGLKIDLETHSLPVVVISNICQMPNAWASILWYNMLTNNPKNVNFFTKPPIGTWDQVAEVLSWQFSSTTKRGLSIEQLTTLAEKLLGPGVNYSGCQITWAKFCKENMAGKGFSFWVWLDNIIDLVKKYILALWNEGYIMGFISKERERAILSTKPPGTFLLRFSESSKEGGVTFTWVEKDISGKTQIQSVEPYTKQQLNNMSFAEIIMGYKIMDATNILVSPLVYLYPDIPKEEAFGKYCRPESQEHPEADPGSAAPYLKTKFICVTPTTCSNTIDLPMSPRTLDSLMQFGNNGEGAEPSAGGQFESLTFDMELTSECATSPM
How it was run: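 Transcript-level reporter assay. HepG2 transient MRTU transfection, 24 h exposure, fluorescence detection after RT-PCR and CE; DMSO baseline.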

[17] = ATG_TA_CIS: Attagene CIS-FACTORIAL HepG2 Assay for human TA Basal Promoter (AID 2282964); settings: HepG2 Attagene CIS-factorial TA basal promoter reporter; actives raise or lower the signal
How it was run: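 HepG2 cells transiently transfected with multiple reporter units under cis promoter elements, reporting endogenous transcription factor activity; this endpoint tracks the TA basal promoter as background control. Reporter mRNA after 24 h dosing measured by RT-PCR/capillary electrophoresis; bidirectional fits versus DMSO.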

[18] = ATG_TCF_b_cat_CIS: Attagene CIS-FACTORIAL HepG2 Assay for human T-Cell-Factor with beta-catenin (TCF/b-cat) (AID 2282965); settings: HepG2 TCF/beta-catenin cis-reporter transcription, actives raise or lower the signal
How it was run: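 Using capillary electrophoresis as the read-out, labelled reporter cDNA fragments from transiently transfected HepG2 were sized and quantified. Exposure lasted 24 hours; activity in either direction was referenced to DMSO.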

[19] = ATG_GRE_CIS: Attagene CIS-FACTORIAL HepG2 Assay for human Glucocorticoid Response Elements (GRE) (AID 2282947); settings: HepG2 GRE cis-reporter, Attagene multiplex mRNA; actives raise or lower the signal
How it was run: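 Following 24 h chemical exposure of transiently transfected HepG2 cells, total RNA was reverse-transcribed and reporter cDNA amplified, fluorescently labelled and sized by capillary electrophoresis. Signal gain or loss was fitted relative to DMSO vehicle.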

[20] = ATG_PBREM_CIS: Attagene CIS-FACTORIAL HepG2 Assay for human Phenobarbital-responsive Enhancer Module (PBREM) (AID 2282955); settings: HepG2 PBREM cis-reporter, Attagene multiplexed transcription; actives raise or lower the signal
How it was run: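 After a 24 h incubation with test chemical, transfected HepG2 cells yield total RNA; reporter-specific RT-PCR products are fluorescently labelled, HpaI-digested and resolved by capillary electrophoresis against ROX size standards.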

Measured: AC50

CCN(CC)N=O
not listed: [19] | [20]
inactive: all other assays above

ClC1=C(Cl)C2(Cl)C3C(Cl)C=CC3C1(Cl)C2(Cl)Cl (stereo not drawn)
active: [8] 127 µM | [9] 139 µM | [10] 7.47 µM | [14] 168 µM
not listed: [1]
inactive: all other assays above

CS(=O)(=O)NC(=O)c1cc(Oc2ccc(C(F)(F)F)cc2Cl)ccc1[N+](=O)[O-]
not listed: [10] | [11] | [16] | [19]
inactive: all other assays above

O=[N+]([O-])C(Br)(CO)CO
active: [2] 164 µM | [5] 25 µM | [7] 158 µM | [9] 100 µM | [12] 100 µM | [13] 170 µM | [14] 145 µM | [18] 100 µM
not listed: [10] | [19]
inactive: all other assays above

COC(=O)Nc1nc2ccccc2[nH]1
not listed: [1]
inactive: all other assays above

CCCCCOC(=O)c1ccccc1C(=O)OCCCCC
active: [8] 151 µM | [10] 27.3 µM
not listed: [1] | [11]
inactive: all other assays above

CCCCOC(=O)c1ccccc1C(=O)OCc1ccccc1
active: [10] 27.1 µM
not listed: [1]
inactive: all other assays above

CCCCCCCCn1sccc1=O
active: [2] 17.6 µM | [6] 21 µM | [7] 16.7 µM | [8] 16.7 µM | [9] 19.1 µM | [13] 18.4 µM | [14] 17 µM | [15] 14.8 µM | [18] 15.6 µM
inactive: [1] | [19] | [3] | [5] | [11] | [12] | [16] | [17]

O=C(Nc1ccccc1)c1ccccc1I
active: [10] 6.15 µM | [15] 42.1 µM
not listed: [1]
inactive: all other assays above

C1=Cc2cccc3cccc1c23
not listed: [1] | [10] | [16]
inactive: all other assays above

ClC1=C(Cl)[C@]2(Cl)[C@H]3[C@H]([C@@H]4C=C[C@H]3C4)[C@@]1(Cl)C2(Cl)Cl
active: [8] 33.4 µM | [10] 2.06 µM | [12] 25.2 µM
not listed: [1] | [16]
inactive: all other assays above

CC(C)(C)OOC(=O)c1ccccc1
active: [8] 147 µM | [9] 149 µM | [10] 100 µM
not listed: [1]
inactive: all other assays above

CC(C)N(Cc1ccccc1)C(=O)C(C)(C)C
active: [10] 1.24 µM
not listed: [4] | [19]
inactive: all other assays above

CCNS(=O)(=O)C(F)(F)C(F)(F)C(F)(F)C(F)(F)C(F)(F)C(F)(F)C(F)(F)C(F)(F)F
inactive: [1] | [2] | [3] | [4] | [5] | [6] | [8] | [9] | [11] | [12] | [13] | [14] | [15] | [17] | [18]
active: [7] 130 µM and 218 µM and 80.8 µM | [8] 114 µM and 150 µM | [20] 96.5 µM and 61.9 µM and 34.7 µM | [9] 96.5 µM | [11] 146 µM and 29.8 µM | [13] 96.5 µM | [15] 148 µM | [18] 169 µM
